The values that follow come from the supplement of paper PMC3545927.

The list shows a part of the results. How many sequences the whole screen found active is unknown.

This test deals with furin, P09958. The experiment in a line: furin cleavage Z-score vs untreated control; higher = more cleavage, active = 3.5 or more, inactive = 1 or less, 8 variable residues between constant flanks. The procedure:
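Multiplexed peptide-cDNA fusion cleavage assay. 8-mer variable peptides flanked by constant Cys-Ala (N-term) and Ala-Gly-Asn-Ala-Ser-Ala-Ser-Ala (C-term) and conjugated to a cDNA oligonucleotide were bead-immobilised via the N-terminus. They were treated with purified furin at a 1:10 enzyme:substrate ratio in 50 mM HEPES pH 7.5, 1 mM CaCl2, 100 mM NaCl for 7.5, 15 or 30 min. Released cDNA was counted by next-generation sequencing, and log counts versus no-furin controls were lowess-adjusted and converted to robust Z-scores.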

furin, P09958, sequence (P09958 whole entry, the tested form may be a part): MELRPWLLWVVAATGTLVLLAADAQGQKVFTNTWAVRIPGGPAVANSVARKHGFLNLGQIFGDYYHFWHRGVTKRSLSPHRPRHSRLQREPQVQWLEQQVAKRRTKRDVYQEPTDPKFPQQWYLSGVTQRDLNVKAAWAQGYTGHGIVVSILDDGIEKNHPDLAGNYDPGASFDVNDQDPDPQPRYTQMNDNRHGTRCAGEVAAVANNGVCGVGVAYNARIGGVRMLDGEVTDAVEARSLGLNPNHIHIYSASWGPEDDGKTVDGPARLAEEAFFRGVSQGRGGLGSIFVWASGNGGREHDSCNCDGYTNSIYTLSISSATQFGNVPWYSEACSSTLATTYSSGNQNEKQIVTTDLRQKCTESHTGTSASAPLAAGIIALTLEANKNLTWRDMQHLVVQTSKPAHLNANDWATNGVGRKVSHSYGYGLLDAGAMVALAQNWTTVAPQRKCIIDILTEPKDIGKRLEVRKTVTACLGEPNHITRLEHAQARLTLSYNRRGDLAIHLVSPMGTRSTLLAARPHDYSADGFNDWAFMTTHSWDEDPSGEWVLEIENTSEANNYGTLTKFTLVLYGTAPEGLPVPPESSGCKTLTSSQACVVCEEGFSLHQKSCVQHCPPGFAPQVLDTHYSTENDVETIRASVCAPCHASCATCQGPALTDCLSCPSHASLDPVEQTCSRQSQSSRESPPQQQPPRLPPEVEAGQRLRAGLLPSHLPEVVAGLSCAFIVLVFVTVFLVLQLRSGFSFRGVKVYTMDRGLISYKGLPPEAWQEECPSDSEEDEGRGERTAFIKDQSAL

Take CATIETITLPAGNASASA [HC896]: the “furin cleavage Z-score” value is -1.51 (inactive) (7.5 min), 0.877 (inactive) (15 min) and -0.833 (inactive) (30 min).

As for CAMEFCSQHLAGNASASA [HC1707], the “furin cleavage Z-score” value by setting is: (7.5 min) 0.147 (inactive); (15 min) 0.288 (inactive); (30 min) -0.0248 (inactive).

For the sequence CAMEEVSQHLAGNASASA [HC3], the “furin cleavage Z-score” value was 0.556 (inactive) (7.5 min), 1.13 (15 min) and 2.1 (30 min).

For CARRKRQVRRAGNASASA [FS-2370], the “furin cleavage Z-score” value reads like this: (7.5 min) 6.85 (active); (15 min) 8.4 (active); (30 min) 6.39 (active).

Turning to CARRVRDKDGAGNASASA [FS-2300], the “furin cleavage Z-score” value (7.5 min) was 0.77 (inactive), the “furin cleavage Z-score” value (15 min) was 1.62 and the “furin cleavage Z-score” value (30 min) is 2.04.

With CARRKRQVYGAGNASASA [FS-3204], the “furin cleavage Z-score” value (7.5 min) was 6.12 (active), the “furin cleavage Z-score” value (15 min) was 7.43 (active) and the “furin cleavage Z-score” value (30 min) was 7.08 (active).

In the case of CARRKKSQDGAGNASASA [FS-1775], the “furin cleavage Z-score” value runs as follows: (7.5 min) 0.168 (inactive); (15 min) -0.316 (inactive); (30 min) 0.531 (inactive).

As to CARRKRQIYGAGNASASA [FS-3055], the “furin cleavage Z-score” value is, setting by setting: (7.5 min) 2.2; (15 min) 5.1 (active); (30 min) 6.81 (active).

On to CARRKRDLDGAGNASASA [FS-3052], for which the “furin cleavage Z-score” value was 11.5 (active) (7.5 min), 11.4 (active) (15 min) and 8.25 (active) (30 min).

As for CASTGCSAHLAGNASASA [HC2516], the “furin cleavage Z-score” value runs as follows: (7.5 min) -1.2 (inactive); (15 min) 0.402 (inactive); (30 min) -0.12 (inactive).

Regarding CAFNLRMKRDAGNASASA [FS-525], the “furin cleavage Z-score” value (7.5 min) is 14.3 (active), the “furin cleavage Z-score” value (15 min) is 12.3 (active) and the “furin cleavage Z-score” value (30 min) is 10.8 (active).

For the sequence CATNLRIKRDAGNASASA [FS-568], the “furin cleavage Z-score” value by setting is: (7.5 min) 14.5 (active); (15 min) 15.3 (active); (30 min) 10.7 (active).

In the case of CAVREVPCHRAGNASASA [HC2430], the “furin cleavage Z-score” value reads like this: (7.5 min) -1.53 (inactive); (15 min) -1.03 (inactive); (30 min) -0.128 (inactive).

For CARPGRRVCAAGNASASA [FS-3259], the “furin cleavage Z-score” value reads like this: (7.5 min) -0.847 (inactive); (15 min) -1.4 (inactive); (30 min) -1.34 (inactive).

For CAKPGRRGRAAGNASASA [FS-452], the “furin cleavage Z-score” value (7.5 min) was 6.38 (active), the “furin cleavage Z-score” value (15 min) was 5.76 (active) and the “furin cleavage Z-score” value (30 min) was 4.89 (active).

On to CARPGRRGRPAGNASASA [FS-492], for which the “furin cleavage Z-score” value (7.5 min) was -0.496 (inactive), the “furin cleavage Z-score” value (15 min) is -1.23 (inactive) and the “furin cleavage Z-score” value (30 min) was -0.0754 (inactive).

Regarding CAKRWRRGRAAGNASASA [FS-1596], the “furin cleavage Z-score” value runs as follows: (7.5 min) 6.85 (active); (15 min) 6.38 (active); (30 min) 4.94 (active).

For CAPEMEECSQAGNASASA [HC1799], the “furin cleavage Z-score” value runs as follows: (7.5 min) 0.387 (inactive); (15 min) 0.44 (inactive); (30 min) 0.854 (inactive).

As to CARERRDSGVAGNASASA [FS-2486], the “furin cleavage Z-score” value was -0.528 (inactive) (7.5 min), -0.224 (inactive) (15 min) and 0.24 (inactive) (30 min).

For CARERREVVRAGNASASA [FU3], the “furin cleavage Z-score” value is 10.2 (active) (7.5 min), 11.3 (active) (15 min) and 10.9 (active) (30 min).

Take CARYKRMVERAGNASASA [FS-2537]: the “furin cleavage Z-score” value by setting is: (7.5 min) 7.23 (active); (15 min) 7.48 (active); (30 min) 6.63 (active).

With CARYKKAVFRAGNASASA [FS-3135], the “furin cleavage Z-score” value was 2 (7.5 min), 0.2 (inactive) (15 min) and 2.99 (30 min).

CARERRWDRGAGNASASA [FS-2010]: the “furin cleavage Z-score” value runs as follows: (7.5 min) -1.3 (inactive); (15 min) -0.408 (inactive); (30 min) 1.72.

Take CARNVRFSDEAGNASASA [FS-2223]: the “furin cleavage Z-score” value is 0.545 (inactive) (7.5 min), -0.141 (inactive) (15 min) and -1.68 (inactive) (30 min).

As for CARERRRAAKAGNASASA [FS-2550], the “furin cleavage Z-score” value is 0.778 (inactive) (7.5 min), 0.314 (inactive) (15 min) and 1.46 (30 min).

For CARERRDAGRAGNASASA [FS-2137], the “furin cleavage Z-score” value runs as follows: (7.5 min) 9.55 (active); (15 min) 10.7 (active); (30 min) 9.14 (active).

CARYKRKSDEAGNASASA [FS-3177]: the “furin cleavage Z-score” value runs as follows: (7.5 min) 5.32 (active); (15 min) 5.6 (active); (30 min) 5.8 (active).

As to CARYKRKMTQAGNASASA [FS-1979], the “furin cleavage Z-score” value (7.5 min) was -0.853 (inactive), the “furin cleavage Z-score” value (15 min) was -0.612 (inactive) and the “furin cleavage Z-score” value (30 min) is -0.101 (inactive).

Regarding CATTPCSGTWAGNASASA [HC1918], the “furin cleavage Z-score” value was 0.438 (inactive) (7.5 min), 1.03 (15 min) and 0.941 (inactive) (30 min).

Consider CAAEEYVEIRAGNASASA [HC1204], for which the “furin cleavage Z-score” value by setting is: (7.5 min) -0.657 (inactive); (15 min) 2; (30 min) -1.07 (inactive).

Regarding CAQIVGGVYLAGNASASA [HC175], the “furin cleavage Z-score” value is, setting by setting: (7.5 min) -0.135 (inactive); (15 min) -2.24 (inactive); (30 min) -1.9 (inactive).

CAVVRCSMSYAGNASASA [HC2033]: the “furin cleavage Z-score” value runs as follows: (7.5 min) 1.28; (15 min) 0.684 (inactive); (30 min) -0.612 (inactive).

With CARERRRLMSAGNASASA [FS-2660], the “furin cleavage Z-score” value is -1.21 (inactive) (7.5 min), -0.546 (inactive) (15 min) and 0.262 (inactive) (30 min).

CARERRNAIRAGNASASA [FS-3219]: the “furin cleavage Z-score” value is 3.48 (7.5 min), 4.37 (active) (15 min) and 4.64 (active) (30 min).

As for CARERRGPATAGNASASA [FS-2487], the “furin cleavage Z-score” value by setting is: (7.5 min) -1.34 (inactive); (15 min) 0.671 (inactive); (30 min) -0.709 (inactive).

For CARERRDLFTAGNASASA [FS-2659], the “furin cleavage Z-score” value reads like this: (7.5 min) 5.35 (active); (15 min) 8.1 (active); (30 min) 7.97 (active).

On to CARERRADHVAGNASASA [FS-2330], for which the “furin cleavage Z-score” value was 1.39 (7.5 min), 0.278 (inactive) (15 min) and 2.34 (30 min).

As to CARERRTLSVAGNASASA [FS-2661], the “furin cleavage Z-score” value by setting is: (7.5 min) 0.891 (inactive); (15 min) 2.33; (30 min) 3.01.

On to CARENRSLFTAGNASASA [FS-2009], for which the “furin cleavage Z-score” value is, setting by setting: (7.5 min) 0.285 (inactive); (15 min) -0.333 (inactive); (30 min) -1.13 (inactive).

For the sequence CARYKRAGESAGNASASA [FS-2472], the “furin cleavage Z-score” value (7.5 min) is 8.25 (active), the “furin cleavage Z-score” value (15 min) was 10.6 (active) and the “furin cleavage Z-score” value (30 min) is 7.78 (active).

In the case of CARERRDVQRAGNASASA [FS-1696], the “furin cleavage Z-score” value is, setting by setting: (7.5 min) 10.6 (active); (15 min) 13.2 (active); (30 min) 9.38 (active).

Take CAAGCAWYELAGNASASA [HC922]: the “furin cleavage Z-score” value (7.5 min) was -0.796 (inactive), the “furin cleavage Z-score” value (15 min) is -1.42 (inactive) and the “furin cleavage Z-score” value (30 min) is -1.58 (inactive).

On to CAKEMEECSQAGNASASA [HC1794], for which the “furin cleavage Z-score” value is 0.752 (inactive) (7.5 min), 0.717 (inactive) (15 min) and 0.689 (inactive) (30 min).
